Results from the supplement of paper PMC10720658.
± gives the standard deviation of the averaged measurements.

tested on: AEK1 (Tb927.3.2440); assay: percent reduction in TR-FRET probe signal relative to DMSO control; higher = stronger displacement of ATP-site probe (binding); conditions: 1 µM; incubation time 1 h

| Compound | percent reduction in TR-FRET probe signal [%] |
| --- | --- |
| N#C/C(=C(/N)Sc1ccc(N)cc1)c1ccccc1C(F)(F)F | 2.78 ± 13 |
| C[C@@H](N)[C@H]1CC[C@H](C(=O)Nc2ccncc2)CC1.Cl.Cl | 2.66 ± 6.8 |
| Cn1cc(-c2ccc3nnc(C(F)(F)c4ccc5ncccc5c4)n3n2)cn1 | -0.537 ± 18 |
| O=C1NC(=O)/C(=C/c2cccc(C(F)(F)F)c2)S1 | -3.02 ± 1.9 |
| O=C1NC(=O)/C(=C/c2ccc(-c3ccc(F)cc3O)o2)S1 | 16 ± 24 |
